High-throughput results: PubChem, Sanford-Burnham Center for Chemical Genomics
A selection: hits, their analogues and other compounds. The true share with any hit is near 4%.
TWEAK Fn14 block: inhibitors of TWEAK-Fn14 signaling, primary screen, luciferase reporter cells, uHTS; TWEAK-stimulated Fn14 reporter cells, luciferase luminescence, 8 h; inhibition, % at 10 µM; hit rate 2% among 360,000; in the data active means inhibition above about 50%
Peg3 promoter: Peg3 promoter-driven luciferase inhibitors, primary screen, cell-based, HeLa, luciferase luminescence. inhibition, % at 20 µM. AID 588405, 2011. hit rate 1.7% among 360,000. HeLa PEG-Prom luciferase reporter, overnight;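 active means inhibition of at least 50% at 20 µM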
CF NFkB block: inhibitors of PAF-induced NF-kB signaling, primary screen, cell-based, GFP fluorescence, uHTS. inhibition, % at 5 µM. KKLEB NF-kB-GFP reporter, GFP fluorescence overnight. AID 588850, 2011. hit rate 0.86% among 360,000;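 active means at least 50% inhibition at 5 µM, scaled per plate between neutral and stimulator controls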;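 further: PAF is a Pseudomonas aeruginosa culture filtrate used as stimulus; plate controls were PAF-stimulated DMSO wells for no effect and unstimulated DMSO wells for full effect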
KKLEB tox: cytotoxicity in KKLEB CF airway cells, primary screen, cytotoxicity control for CF NF-kB inhibitor project, cell-based, uHTS, fluorescence assay plates; KKLEB CF airway cells viability, ATPlite luminescence, overnight; hits give low values; cells stimulated with P. aeruginosa culture filtrate; activity change (cytotoxicity), % at 5 µM; hit rate 0.36% among 360,000; AID 602141, 2011;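 active means corrected activity change at or below -50% at 5 µM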
TROY NFkB inh: inhibitors of TROY-driven NF-kB signaling, primary screen, Q293 LMP1-TROYcd cells, NF-kB luciferase, uHTS; inhibition, % at 10 µM; AID 1347056, 2019; hit rate 0.98% among 360,000; Q293 LMP1-TROYcd NF-kB luciferase reporter, 4 h;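 active means compounds whose plate-normalised and pattern-corrected inhibition of the luciferase reporter signal at the single screening dose is 50% or more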
HIF-2a inh: HIF-2a reporter inhibitors, primary screen, luminescence, 786-0 RCC cells | inhibition, % at 18.8 µM | 786-0 RCC cells HIF-2a reporter, luciferase luminescence, overnight | hit rate 0.72% among 360,000 | AID 624352, 2012;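 active means inhibition of the luminescence signal of 40% or more relative to plate controls, in a single-dose primary screen at 18.75 µM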
* marks the source's active call; other numbers are inactive results; . = no result shown.

SMILES | TWEAK Fn14 block | Peg3 promoter | CF NFkB block | KKLEB tox | TROY NFkB inh | HIF-2a inh
CC(=O)Nc1ccc(S(=O)(=O)Nc2ccc3[nH]c(=O)[nH]c3c2)cc1 | 54* | 5 | -1 | -1 | 19 | 7
CC1(C)OC2CC3C4CCC5=CC(=O)CCC5(C)C4(F)C(O)CC3(C)C2(C(=O)CO)O1 (stereo not given) | -14 | -17 | 96* | 3 | 27 | 13
Cc1ccsc1C(=O)OCC(=O)c1cc(C)n(C)c1C | 84* | 38 | -6 | 4 | 12 | -143
CC(C)=CCc1c(O)cc2oc3c(CC=C(C)C)c(O)c(O)c(CC=C(C)C)c3c(=O)c2c1O | 82* | 39 | 36 | -27 | 58* | 23
NC(=O)C1CCN(c2ccc(S(=O)(=O)N3CCCCC3)cc2[N+](=O)[O-])CC1 | 9 | 8 | 0 | -12 | 2 | 10
CCCCCCCCCCCCCCCCn1cc[n+](C)c1 | 78* | 108* | 84* | -94* | 42 | 82*
C[C@@H]1NC(=O)N[C@@H]1CCCCCC(=O)O | 2 | 12 | -11 | -64* | 15 | 6
CCCCc1nnc(NC(=O)c2oc3ccc(OC)cc3c2C)s1 | -41 | -169 | -81 | 10 | -20 | -179
Clc1cccc(CSc2nccn2-c2ccccc2)c1 | 11 | 12 | 2 | -1 | -21 | -2
O=C(NC1=NCCS1)c1cc2ccccc2o1 | 82* | -53 | -11 | 9 | 20 | -2
CC(Sc1nncs1)C(=O)Nc1ccc2c(c1)OCO2 (stereo not given) | 8 | -38 | -20 | 11 | -11 | -56
NS(=O)(=O)c1cc(C(=O)OCC(=O)Nc2ccccc2[N+](=O)[O-])ccc1Cl | -15 | 1 | 0 | -2 | -10 | 3
COc1cc(C(=O)Oc2cccc(Nc3ncnc4ccccc34)c2)cc(OC)c1OC | 99* | 62* | -1 | 6 | 79* | -47
Cc1ccc(C(=O)OCC(=O)NCc2ccco2)cc1 | -7 | -12 | 0 | 1 | -10 | -4
CCOC(=O)N1CCC(NC(=O)c2ccc(N3CCC4(CC3)OCCO4)c([N+](=O)[O-])c2)CC1 | 7 | 11 | 0 | 0 | 13 | 14
Cc1cc(Oc2ccc(Cl)cc2)nc(-c2ccccc2O)n1 | -16 | -14 | 8 | 1 | -8 | -40
CCSc1nsc(NC(=O)Nc2cccc(F)c2)n1 | 55* | -92 | 33 | -44 | 48 | -244
O=C(NC1CC1)c1ccc(-c2nc3ccccc3s2)s1 | 97* | 62* | -13 | -66* | 71* | 47*
CCCCCCCCCCCCC/C=C/[C@@H](O)[C@@H](N)CO | -30 | 55* | -8 | -1 | -5 | 6
CCCc1nnc(NC(=O)CCC(=O)N2CCN(S(=O)(=O)c3ccc(F)cc3)CC2)s1 | 5 | 5 | 12 | 1 | -11 | 10
COc1ccc(CC(=O)Nc2nc(-c3ccc(F)c(F)c3)cs2)cc1 | 47 | -9 | -26 | 9 | 55* | -36
O=S(=O)(c1ccc(F)cc1)N(CCO)CC(O)Cn1c2ccccc2c2ccccc21 (stereo not given) | -7 | 32 | 21 | -11 | 13 | -41
Cn1c(=O)n(CCc2ccccc2)c(=O)c2c1nc1n2CCCN1Cc1ccccc1 | 52* | 45 | -4 | -2 | 29 | 8
CC1=C(C)CC(C(=O)NNC(=O)c2csc(C)c2C)C(C(=O)O)C1 (stereo not given) | -12 | -1 | -1 | 14 | -86 | 18
COc1ccc(-c2ccc(CN3C(CC(C)C)C(=O)N(Cc4cn(CCC5OCCO5)nn4)CCS3(=O)=O)cc2)cc1OC (stereo not given) | 9 | -6 | 26 | -2 | 17 | 20
SMILES | TWEAK Fn14 block | Peg3 promoter | CF NFkB block | KKLEB tox | TROY NFkB inh | HIF-2a inh
COC(=O)c1ccc(/C=C2/SC(=S)N(CCCC(=O)Nc3ccc(O)cc3)C2=O)cc1 | -7 | 84* | 28 | -8 | -10 | 58*
O=C(OCC(=O)N1CCc2ccccc21)c1ccccc1[N+](=O)[O-] | 60* | -164 | -14 | -10 | 50 | -171
COc1ccc(C(=O)Oc2cccc(Nc3ncnc4ccccc34)c2)cc1OC | 82* | 7 | 20 | -13 | 54* | -9
CC1(c2ccccc2)CC(C)(C)N2C(=O)C3(C(C#N)=C(N)Oc4cc(O)ccc43)c3cccc1c32 (stereo not given) | 57* | 22 | 13 | 4 | 33 | 33
Cc1cc(C(=O)CN2C(=O)C(=O)N(Cc3ccccc3)C2=O)c(C)n1-c1ccc2c(c1)OCCO2 | 51* | 22 | 7 | -14 | 22 | 15
O=C(NC(=S)Nc1ccc(-c2nc3ncccc3o2)cc1)c1ccccc1F | -43 | 6 | -4 | -8 | -27 | -32
COCCN(Cc1ccc(OC)cc1)c1c(C)nc2ccc(C(=O)NCCc3c[nH]c4ccccc34)cn12 | 5 | 40 | -12 | -14 | -22 | 12
O=C(O)c1cc(C(=O)O)cc(N2C(=O)CSC2=S)c1 | 16 | -26 | 12 | -9 | -5 | -1
COc1cc(NC(=O)COc2ccc(Cl)cc2)ccc1-c1cc2ccccc2oc1=O | 59* | 31 | 4 | -12 | 28 | 3
Cc1ccc(OCC(=O)Nc2ccc(O)c(-c3nc4ccccc4o3)c2)cc1 | -45 | 52* | 70* | -61* | 7 | 5
CCOC(=O)c1c(NC(=O)CSc2nnc(-c3ccccc3)o2)sc(C(C)=O)c1C | -6 | -29 | 2 | -13 | 32 | -18
CCOc1ccc(-n2c(C)c3c(C)nnc(C)c3c2C)cc1 | -14 | 10 | -14 | 4 | 11 | 16
COc1ccc2cc3cc(C(=O)NCCN4CCN(c5ccccc5F)CC4)oc3nc2c1 | 67* | 44 | -9 | -9 | 60* | -2
Cc1cc(=O)[nH]c(-c2ccccc2)n1 | -6 | 9 | -1 | 6 | -11 | 8
O=C(NC12CC3CC(CC(C3)C1)C2)c1ccc(-c2ccccc2Cl)o1 | 64* | -341 | 12 | -9 | . | -151
Cc1ccc(/C=C/c2ccc(=O)n(Cc3ccc(F)cc3)n2)cc1 | 17 | 2 | -11 | 2 | 13 | -13
